Reference: PubChem BioAssay (EPA / NIEHS)
Inconclusive results are not listed. The source made the active and inactive calls. How the source made its calls, unless noted: active means hit-call score of the fitted dose curve at least 0.9, where 1 is the maximum; inactive means score below 0.9.

Tests used:
[1] = target: Oxysterols receptor LXR-alpha (Homo sapiens) (UniProt Q13133); test: ATG_LXRa_TRANS: Attagene TRANS-FACTORIAL HepG2 Assay for human Liver X Receptor alpha (LXRa) (AID 2282980; active means hit-call score of the fitted dose curve at least 0.9, where 1 is the maximum); conditions: HepG2 Attagene TRANS reporter, LXRa transactivation
How it was run: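 HepG2 cells were transiently transfected with multiplexed reporter units driven by chimeric LXRa–GAL4 fusion proteins, then dosed for 24 h. Reporter mRNA was quantified by RT-PCR, fluorescent labelling and capillary electrophoresis; gain of signal fitted against DMSO baseline.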

[2] = target: Oxysterols receptor LXR-beta (Homo sapiens) (UniProt P55055); test: ATG_LXRb_TRANS: Attagene TRANS-FACTORIAL HepG2 Assay for human Liver X Receptor beta (LXRb) (AID 2282981; active means hit-call score of the fitted dose curve at least 0.9, where 1 is the maximum); conditions: HepG2 Attagene TRANS GAL4-LXRb reporter, mRNA
How it was run: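 After 24 h of chemical treatment, transfected HepG2 cells yield total RNA; reporter cDNA is PCR-amplified, FAM-labelled, HpaI-cut and run on capillary electrophoresis. Signal reflects chimeric LXRb-Gal4 activity on GAL4-UAS reporters.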

[3] = target: Nuclear receptor subfamily 4 group A member 2 (Homo sapiens) (UniProt P43354); test: ATG_NURR1_TRANS: Attagene TRANS-FACTORIAL HepG2 Assay for human Nuclear Receptor Related Protein 1 (NURR1) (AID 2282985; active means hit-call score of the fitted dose curve at least 0.9, where 1 is the maximum); conditions: HepG2 Attagene TRANS reporter, mRNA readout
How it was run: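 Measures transcriptional activation by an exogenous NR-Gal4 chimera in transfected HepG2 liver cells. After 24 h, reporter RNA is reverse-transcribed, amplified and resolved by capillary electrophoresis; DMSO defines baseline.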

[4] = target: Transcriptional activator Myb (Homo sapiens) (UniProt P10242); test: ATG_Myb_CIS: Attagene CIS-FACTORIAL HepG2 Assay for human Myeloblastosis (Myb) Proto-Oncogene Transcription Factor (AID 2282986); conditions: HepG2 Attagene CIS-FACTORIAL Myb reporter transcription; actives raise or lower the signal
How it was run: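 Steps: transfect HepG2 with cis-regulated reporter units; dose with chemical for 24 h; isolate RNA, reverse-transcribe, PCR-amplify and FAM-label reporter sequences; digest with HpaI; resolve by capillary electrophoresis. Activity fitted in both directions relative to DMSO.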

[5] = ATG_NFI_CIS: Attagene CIS-FACTORIAL HepG2 Assay for human Nuclear Factor I (NFI) (AID 2282989); conditions: HepG2 cis-regulatory reporter, NFI response element transcription; actives raise or lower the signal
How it was run: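 After transient transfection of HepG2 with cis-promoter reporter constructs and 24 h dosing, RNA is reverse-transcribed, amplified, 6-FAM end-labelled and HpaI-digested before capillary analysis. Bidirectional curve fitting against DMSO.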

[6] = target: Myc proto-oncogene protein (Homo sapiens) (UniProt P01106); test: ATG_Myc_CIS: Attagene CIS-FACTORIAL HepG2 Assay for human Myelocytomatosis (Myc) Proto-Oncogene Transcription Factor (AID 2282990); conditions: HepG2, Attagene cis-reporter transcription factor activity; actives raise or lower the signal
How it was run: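 After 24 h chemical treatment of HepG2 cells carrying multiplexed cis-regulated reporter constructs, reporter transcripts quantified by RT-PCR and capillary electrophoresis of fluorescent fragments. Gain or loss fitted against DMSO baseline.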

[7] = ATG_NRF2_ARE_CIS: Attagene CIS-FACTORIAL HepG2 Assay for human Nuclear Factor Erythroid 2 Related Factor 2 (NFR2) response to Antioxidant Response Elements (ARE) (AID 2282992); conditions: HepG2 Attagene ARE/NRF2 reporter, transcription factor activity; actives raise or lower the signal
How it was run: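 Endogenous transcription factor activity in human liver HepG2 cells is tracked via a cis-element-driven reporter within a multiplexed set. mRNA induction is read by RT-PCR and capillary electrophoresis after 24 h, with DMSO as baseline.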

[8] = ATG_Oct_MLP_CIS: Attagene CIS-FACTORIAL HepG2 Assay for human Octamer-Binding Transcription Factor (Oct) (AID 2282993); conditions: HepG2 Attagene cis-factorial Oct reporter, mRNA; actives raise or lower the signal
How it was run: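 Cells of the HepG2 line express promoter-controlled reporter sequences whose mRNA levels, after 24 h treatment, are measured by RT-PCR and capillary electrophoresis. Increases and decreases are scored relative to DMSO.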

[9] = target: Cellular tumor antigen p53 (Homo sapiens) (UniProt P04637); test: ATG_p53_CIS: Attagene CIS-FACTORIAL HepG2 Assay for human p53 Transcription Factor (AID 2282994); conditions: HepG2 p53 cis-element reporter, Attagene mRNA; actives raise or lower the signal
How it was run: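 Steps: transfect HepG2 with multiplexed cis reporter constructs; dose chemicals 24 h; extract RNA, reverse-transcribe, PCR-amplify reporter sequences; FAM-label, HpaI-digest, resolve fragments by CE. Activity fitted both directions relative to DMSO.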

[10] = target: Hepatocyte nuclear factor 4-alpha (Homo sapiens) (UniProt P41235); test: ATG_HNF4a_TRANS: Attagene TRANS-FACTORIAL HepG2 Assay for human Hepatocyte Nuclear Factor 4 alpha (HNF4a) (AID 2282982; active means hit-call score of the fitted dose curve at least 0.9, where 1 is the maximum); conditions: HepG2 HNF4a transactivation reporter, mRNA readout
How it was run: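 Multiplexed reporter assay: transfected HepG2, 24 h exposure, total RNA → oligo(dT) RT → PCR → 6-FAM extension → HpaI digest → CE fluorescence. DMSO = negative control.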

[11] = ATG_M_06_TRANS: Attagene TRANS-FACTORIAL HepG2 Assay for M06 Transcription Factor (Internal Marker) (AID 2282983; active means hit-call score of the fitted dose curve at least 0.9, where 1 is the maximum;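 further: reporter transcript level by RT-PCR then capillary electrophoresis fluorescence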); conditions: HepG2 Attagene TRANS M06 internal marker reporter
How it was run: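 In this multiplexed HepG2 system, compounds are incubated 24 h with cells carrying GAL4-UAS reporter units. Reporter RNA is amplified and resolved by capillary electrophoresis, and induction is scored against DMSO.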

[12] = ATG_M_32_TRANS: Attagene TRANS-FACTORIAL HepG2 Assay for M32 Transcription Factor (Internal Marker) (AID 2282984; active means hit-call score of the fitted dose curve at least 0.9, where 1 is the maximum;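 further: transcript level of a background control reporter unit measured by RT-PCR and capillary electrophoresis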); conditions: HepG2 Attagene TRANS M32 internal marker reporter
How it was run: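 Cell-based TRANS-format assay in HepG2: exogenous chimeric GAL4 reporter units transiently expressed, compounds applied 24 h. Reporter mRNA detected by RT-PCR plus capillary electrophoresis; this readout is an internal background marker.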

[13] = target: Nuclear respiratory factor 1 (Homo sapiens) (UniProt Q16656); test: ATG_NRF1_CIS: Attagene CIS-FACTORIAL HepG2 Assay for human Nuclear Respiratory Factor 1 (NRF1) Orphan Gene (AID 2282987); conditions: HepG2 NRF1 cis-element reporter, Attagene multiplex; actives raise or lower the signal
How it was run: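 Fluorescence intensity of labelled reporter cDNA fragments, resolved by capillary electrophoresis, served as readout for NRF1 cis-element activity. Transiently transfected HepG2 cells were dosed for 24 hours; activity in either direction was fitted against DMSO negative control.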

[14] = ATG_NF_kB_CIS: Attagene CIS-FACTORIAL HepG2 Assay for human Nuclear Factor Kappa B (NF-kB) (AID 2282991); conditions: HepG2 Attagene cis-factorial NF-kB reporter mRNA; actives raise or lower the signal
How it was run: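 Endogenous transcription factor activity in HepG2 was captured via cis-regulated reporter constructs; after 24 h dosing, reporter mRNA was reverse-transcribed, amplified, fluorescently labelled and sized by capillary electrophoresis, with activity fitted bidirectionally relative to DMSO.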

[15] = target: Bile acid receptor (Homo sapiens) (UniProt Q96RI1); test: ATG_FXR_TRANS: Attagene TRANS-FACTORIAL HepG2 Assay for Farnesoid X Receptor (FXR) (AID 2282979; active means hit-call score of the fitted dose curve at least 0.9, where 1 is the maximum;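 further: hits raise reporter mRNA above DMSO so AC50 marks FXR activation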); conditions: HepG2 Attagene TRANS FXR-GAL4 reporter transcription
How it was run: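 HepG2 cells transiently transfected with reporter constructs in which a chimeric FXR-GAL4 protein drives a GAL4-UAS reporter; 24 h compound exposure. Reporter mRNA measured by RT-PCR, FAM labelling, HpaI digestion and capillary electrophoresis; gain-of-signal versus DMSO.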

Myc proto-oncogene protein (Homo sapiens), sequence (P01106 whole entry, looked up, the tested form may be a part): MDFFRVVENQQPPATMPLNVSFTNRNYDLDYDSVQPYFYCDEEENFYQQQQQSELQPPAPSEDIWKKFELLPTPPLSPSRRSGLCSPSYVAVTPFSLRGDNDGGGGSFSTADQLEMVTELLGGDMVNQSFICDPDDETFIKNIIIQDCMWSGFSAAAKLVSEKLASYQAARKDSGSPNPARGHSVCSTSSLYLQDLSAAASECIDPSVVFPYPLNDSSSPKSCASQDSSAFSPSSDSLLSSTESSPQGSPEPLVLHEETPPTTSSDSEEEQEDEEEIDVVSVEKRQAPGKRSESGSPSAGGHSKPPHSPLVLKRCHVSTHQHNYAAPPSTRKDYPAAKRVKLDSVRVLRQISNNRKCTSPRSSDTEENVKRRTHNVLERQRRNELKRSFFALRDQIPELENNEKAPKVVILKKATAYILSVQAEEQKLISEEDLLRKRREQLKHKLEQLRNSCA
Nuclear respiratory factor 1 (Homo sapiens), sequence (Q16656 whole entry, looked up, the tested form may be a part): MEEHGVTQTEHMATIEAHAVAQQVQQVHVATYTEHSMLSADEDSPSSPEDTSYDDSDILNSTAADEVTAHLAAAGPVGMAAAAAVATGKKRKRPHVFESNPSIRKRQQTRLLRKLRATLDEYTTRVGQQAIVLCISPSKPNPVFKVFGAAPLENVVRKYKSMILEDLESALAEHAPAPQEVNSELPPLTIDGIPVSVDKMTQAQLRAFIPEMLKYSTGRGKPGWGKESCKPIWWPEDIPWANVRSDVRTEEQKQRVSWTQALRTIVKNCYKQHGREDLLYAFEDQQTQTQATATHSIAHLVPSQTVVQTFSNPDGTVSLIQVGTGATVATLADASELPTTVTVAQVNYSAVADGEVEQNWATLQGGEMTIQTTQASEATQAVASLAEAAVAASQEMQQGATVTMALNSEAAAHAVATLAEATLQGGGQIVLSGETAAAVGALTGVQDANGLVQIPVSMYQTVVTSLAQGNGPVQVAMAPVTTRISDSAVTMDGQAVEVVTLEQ
Cellular tumor antigen p53 (Homo sapiens), sequence (P04637 whole entry, looked up, the tested form may be a part): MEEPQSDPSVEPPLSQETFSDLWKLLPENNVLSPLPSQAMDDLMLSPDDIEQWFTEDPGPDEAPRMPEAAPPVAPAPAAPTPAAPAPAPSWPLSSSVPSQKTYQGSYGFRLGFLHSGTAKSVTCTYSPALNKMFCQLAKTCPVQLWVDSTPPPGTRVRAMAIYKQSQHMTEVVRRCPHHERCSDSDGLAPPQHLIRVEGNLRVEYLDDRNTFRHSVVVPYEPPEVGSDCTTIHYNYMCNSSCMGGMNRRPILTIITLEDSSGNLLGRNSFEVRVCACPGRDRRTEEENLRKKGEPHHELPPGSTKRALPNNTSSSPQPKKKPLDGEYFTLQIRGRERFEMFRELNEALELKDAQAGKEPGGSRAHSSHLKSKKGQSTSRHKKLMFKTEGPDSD
Transcriptional activator Myb (Homo sapiens), sequence (P10242 whole entry, looked up): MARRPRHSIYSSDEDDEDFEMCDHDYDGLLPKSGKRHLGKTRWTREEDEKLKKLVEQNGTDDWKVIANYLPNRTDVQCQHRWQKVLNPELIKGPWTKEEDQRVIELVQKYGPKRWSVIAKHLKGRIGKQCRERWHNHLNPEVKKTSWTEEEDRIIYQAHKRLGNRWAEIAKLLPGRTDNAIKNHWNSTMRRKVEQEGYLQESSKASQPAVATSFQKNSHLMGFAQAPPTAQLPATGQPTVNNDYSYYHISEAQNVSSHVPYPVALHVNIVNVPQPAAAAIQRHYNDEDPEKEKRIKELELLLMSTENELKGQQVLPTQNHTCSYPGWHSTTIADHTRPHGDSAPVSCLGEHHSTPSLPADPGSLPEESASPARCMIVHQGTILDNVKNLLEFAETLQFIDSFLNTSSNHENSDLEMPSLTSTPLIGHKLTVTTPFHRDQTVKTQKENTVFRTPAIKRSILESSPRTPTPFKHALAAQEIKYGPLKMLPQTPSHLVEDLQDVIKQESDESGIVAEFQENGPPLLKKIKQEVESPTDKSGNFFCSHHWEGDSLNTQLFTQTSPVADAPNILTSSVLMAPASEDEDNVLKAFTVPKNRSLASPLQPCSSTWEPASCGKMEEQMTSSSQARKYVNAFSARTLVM
Nuclear receptor subfamily 4 group A member 2 (Homo sapiens), sequence (P43354 whole entry, looked up, the tested form may be a part): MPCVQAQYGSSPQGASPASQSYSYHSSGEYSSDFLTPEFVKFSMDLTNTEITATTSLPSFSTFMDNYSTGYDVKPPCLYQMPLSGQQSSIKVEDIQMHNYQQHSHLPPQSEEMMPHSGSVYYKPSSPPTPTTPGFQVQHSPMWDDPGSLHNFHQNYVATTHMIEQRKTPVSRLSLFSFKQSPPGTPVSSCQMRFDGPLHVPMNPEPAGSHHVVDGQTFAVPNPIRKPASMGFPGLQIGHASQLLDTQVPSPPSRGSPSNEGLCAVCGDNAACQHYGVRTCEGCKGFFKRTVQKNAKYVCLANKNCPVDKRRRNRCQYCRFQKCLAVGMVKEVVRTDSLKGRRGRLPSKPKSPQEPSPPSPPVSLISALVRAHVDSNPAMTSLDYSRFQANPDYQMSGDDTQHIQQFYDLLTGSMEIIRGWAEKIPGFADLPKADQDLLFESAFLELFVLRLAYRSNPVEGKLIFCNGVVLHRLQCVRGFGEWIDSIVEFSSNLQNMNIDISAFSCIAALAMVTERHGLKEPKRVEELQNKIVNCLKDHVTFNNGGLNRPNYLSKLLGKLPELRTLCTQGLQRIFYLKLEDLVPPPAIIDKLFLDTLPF
Hepatocyte nuclear factor 4-alpha (Homo sapiens), sequence (P41235 whole entry, looked up): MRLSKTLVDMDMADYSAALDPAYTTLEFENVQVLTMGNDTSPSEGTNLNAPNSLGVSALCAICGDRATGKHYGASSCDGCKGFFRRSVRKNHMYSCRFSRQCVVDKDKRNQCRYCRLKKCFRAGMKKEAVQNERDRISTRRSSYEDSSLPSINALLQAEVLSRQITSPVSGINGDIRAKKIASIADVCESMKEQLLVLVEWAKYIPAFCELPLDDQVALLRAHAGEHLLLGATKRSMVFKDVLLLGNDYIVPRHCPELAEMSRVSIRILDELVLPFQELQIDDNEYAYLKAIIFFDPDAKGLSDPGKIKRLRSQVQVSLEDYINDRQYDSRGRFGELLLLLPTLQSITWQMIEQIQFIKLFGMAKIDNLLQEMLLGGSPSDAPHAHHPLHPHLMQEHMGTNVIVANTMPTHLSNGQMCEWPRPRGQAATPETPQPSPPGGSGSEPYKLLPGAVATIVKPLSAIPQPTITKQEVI
Oxysterols receptor LXR-beta (Homo sapiens), sequence (P55055 whole entry, looked up, the tested form may be a part): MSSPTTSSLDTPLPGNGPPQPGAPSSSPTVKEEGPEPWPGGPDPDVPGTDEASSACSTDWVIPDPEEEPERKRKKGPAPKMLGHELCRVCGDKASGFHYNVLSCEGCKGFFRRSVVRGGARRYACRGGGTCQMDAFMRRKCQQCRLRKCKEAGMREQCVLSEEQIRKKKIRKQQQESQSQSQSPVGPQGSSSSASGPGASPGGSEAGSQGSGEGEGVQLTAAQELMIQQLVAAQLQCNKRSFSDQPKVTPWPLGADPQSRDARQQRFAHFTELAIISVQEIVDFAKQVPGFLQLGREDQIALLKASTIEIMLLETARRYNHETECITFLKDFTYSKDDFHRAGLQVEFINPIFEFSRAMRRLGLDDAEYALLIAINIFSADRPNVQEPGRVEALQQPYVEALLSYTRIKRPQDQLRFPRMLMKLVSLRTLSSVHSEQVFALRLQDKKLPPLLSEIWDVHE
Oxysterols receptor LXR-alpha (Homo sapiens), sequence (Q13133 whole entry, looked up, the tested form may be a part): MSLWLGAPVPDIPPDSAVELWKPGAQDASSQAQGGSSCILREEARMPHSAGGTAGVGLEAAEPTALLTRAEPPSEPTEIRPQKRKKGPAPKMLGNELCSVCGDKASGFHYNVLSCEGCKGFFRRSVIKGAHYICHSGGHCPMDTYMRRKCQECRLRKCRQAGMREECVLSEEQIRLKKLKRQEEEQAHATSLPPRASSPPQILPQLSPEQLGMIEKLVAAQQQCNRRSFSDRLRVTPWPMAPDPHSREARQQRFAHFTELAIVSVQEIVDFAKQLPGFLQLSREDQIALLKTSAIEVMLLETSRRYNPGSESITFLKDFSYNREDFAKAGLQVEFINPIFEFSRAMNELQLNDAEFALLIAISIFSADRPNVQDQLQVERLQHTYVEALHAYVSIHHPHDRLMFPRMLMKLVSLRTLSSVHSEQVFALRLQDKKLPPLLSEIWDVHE
Bile acid receptor (Homo sapiens), sequence (Q96RI1 whole entry, looked up, the tested form may be a part): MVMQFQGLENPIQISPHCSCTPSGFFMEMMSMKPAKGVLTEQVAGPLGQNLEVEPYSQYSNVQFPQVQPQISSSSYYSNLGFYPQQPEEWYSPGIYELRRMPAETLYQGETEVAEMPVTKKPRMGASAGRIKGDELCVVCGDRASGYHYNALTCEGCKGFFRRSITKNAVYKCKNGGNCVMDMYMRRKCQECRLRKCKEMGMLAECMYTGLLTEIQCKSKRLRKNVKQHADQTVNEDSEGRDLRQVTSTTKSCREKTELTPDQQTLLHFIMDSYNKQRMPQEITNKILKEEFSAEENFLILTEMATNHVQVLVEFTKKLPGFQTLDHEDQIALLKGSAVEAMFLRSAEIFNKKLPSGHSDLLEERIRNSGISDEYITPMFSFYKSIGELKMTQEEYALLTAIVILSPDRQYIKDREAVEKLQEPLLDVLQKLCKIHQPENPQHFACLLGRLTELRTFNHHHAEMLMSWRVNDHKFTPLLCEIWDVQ

Row | Compound | outcome [1] | outcome [2] | outcome [3] | outcome [4] | outcome [5] | outcome [6] | outcome [7] | outcome [8] | outcome [9] | outcome [10] | outcome [11] | outcome [12] | outcome [13] | AC50 [7] | outcome [14] | outcome [15] | AC50 [14] | AC50 [9] | AC50 [5]
1 | CC(CC=O)CC(C)(C)C (configuration not stated) | inactive | inactive | inactive | inactive | inactive | inactive | inactive | inactive | inactive |  |  |  |  |  |  |  |  |  | 
2 | CC1=CCC(C(C)C)C=C1 (configuration not stated) | inactive | inactive | inactive | inactive | inactive | inactive |  | inactive | inactive | inactive | inactive | inactive | inactive | 25.3 µM (active) |  |  |  |  | 
3 | COc1cc(O)c(C(=O)c2ccccc2)cc1S(=O)(=O)O | inactive |  | inactive | inactive | inactive | inactive | inactive | inactive |  | inactive | inactive |  | inactive |  | inactive |  |  |  | 
4 | N#Cc1ccc(C2CCCc3cncn32)cc1 (configuration not stated) | inactive |  | inactive | inactive | inactive | inactive | inactive | inactive | inactive | inactive | inactive | inactive | inactive |  | inactive |  |  |  | 
5 | Cc1ccccc1CCO |  |  |  | inactive | inactive |  | inactive | inactive | inactive | inactive |  | inactive | inactive |  | inactive | inactive |  |  | 
6 | CCCC/C=C/C=C\C=O |  | inactive |  | inactive | inactive | inactive |  | inactive |  |  |  |  | inactive | 41.3 µM (active) |  | inactive | 63.8 µM (active) | 165 µM (active) | 
7 | CCCCNS(=O)(=O)c1ccc(C)cc1 | inactive | inactive | inactive | inactive | inactive | inactive | inactive | inactive | inactive |  | inactive |  | inactive |  |  |  |  |  | 
8 | CC(C)COC(=O)CC(C(=O)OCC(C)C)S(=O)(=O)O (configuration not stated) | inactive | inactive | inactive | inactive | inactive | inactive | inactive | inactive | inactive |  |  |  | inactive |  | inactive |  |  |  | 
9 | CCC(C)(O)CCCC(C)C (configuration not stated) |  | inactive | inactive | inactive | inactive | inactive | inactive | inactive | inactive |  |  |  |  |  | inactive | inactive |  |  | 
10 | CCc1occc(=O)c1O |  |  |  | inactive | inactive |  | inactive | inactive | inactive |  | inactive | inactive |  |  | inactive | inactive |  |  | 
11 | CCCCc1ccc(Cl)cc1 |  |  | inactive | inactive | inactive | inactive | inactive | inactive | inactive |  | inactive | inactive | inactive |  |  | inactive |  |  | 
12 | CCCCC/C=C\C/C=C\CCCCCCCC(=O)O |  |  |  | inactive |  | inactive |  | inactive | inactive | inactive | inactive |  | inactive | 51.6 µM (active) |  | inactive |  |  | 163 µM (active)
13 | Cc1noc(NS(=O)(=O)c2ccc(N)cc2)c1C |  |  | inactive | inactive |  | inactive | inactive | inactive | inactive | inactive | inactive |  |  |  |  | inactive |  |  | 
